# Experimental data as given in PubChem BioAssay (NCATS).
# Results filed as inconclusive are left out. The source made the active and inactive calls. Calls come from the whole dose curve; tested in HEK293 reporter line.
# Experiment: qHTS for Inhibitors of the Functional Ribonucleoprotein Complex (vRNP) of Lassa (LASV) Arenavirus: Viability assay - alamar blue signal for LASV Primary Screen (AID 1347083); note: nearly all actives have a fitted effect of over 80% in size
# Settings: cell viability, alamar blue fluorescence (LASV minigenome counter-screen); series mostly up to 57.5 µM; activity change, negative = reduced viability: at the top concentration
# % is set by controls: 0 for no effect and ±100 for the full control effect; potency is the fitted concentration of half-maximal effect.
SMILES,"activity change, negative = reduced viability",Potency
CC(=O)Oc1ccc2c(=O)c(-c3ccccc3)c(C)oc2c1,-0.9% (inactive),–
CCCCCOC(=O)CCC,8.79% [at 115 µM] (inactive),–
C=C(C)[C@@H]1CC[C@@H](C)C[C@@H]1O,-3.14% [at 115 µM] (inactive),–
CCCCOC(=O)C(=O)OCCCC,10.8% [at 115 µM] (inactive),–
CCC(C)(O)C(=O)N[C@H]1CCCN1C(=O)/C=C/c1ccccc1 (some centres undefined),2.31% (inactive),–
CC(C)N(CCCNC(=O)Nc1ccc(C(C)(C)C)cc1)C[C@H]1O[C@@H](n2cc(Br)c3c(N)ncnc32)[C@H](O)[C@H]1O,-20.7% (inactive),–
C=C1C(=O)OC2C=C(C)CCC=C(C)CCC12 (centres undefined),7.16% (inactive),–
CNCC(=O)O,28.3% (inactive),–
COc1ccc(C[C@@H]2c3cc(O)c(OC)cc3CCN2C)cc1O,3.9% (inactive),–
COc1c2c(cc3oc(CO[C@@H]4O[C@H](CO)[C@@H](O)[C@H](O)[C@H]4O)cc(=O)c13)O[C@H](C(C)(C)O)C2,6.25% (inactive),–
COC(=O)/C=C\C(=O)O,8.15% [at 115 µM] (inactive),–
CC(C)=C[C@H]1C[C@H](C)[C@H]2CC[C@H](C)c3c(O[C@@H]4OC[C@@H](O)[C@H](O)C4O)c(O)c(C)c1c32 (some centres undefined),2.03% (inactive),–
COc1cc2c(cc1OC)[C@@H]1Cc3cc4c(cc3[C@H](C2)N1C)OCO4,-3.54% (inactive),–
COc1c2c(c(CCC(=O)O)c3c1C=CC(C)(C)O3)OC(C)(C)C=C2,6.76% (inactive),–
O=C(O)CCCCCCCCCC(=O)O,22.1% [at 115 µM] (inactive),–
CC[C@H](C)C(=O)N[C@H]1CCCN1C(=O)/C=C/c1ccccc1,-1.08% (inactive),–
CC1=CC23C(=O)C(C=C(CO)[C@@H](O)[C@]2(O)[C@H]1O)[C@H]1[C@@H](C[C@H]3C)C1(C)C (some centres undefined),25% (inactive),–
CCn1c(-c2nonc2N)nc2cncc(CNC3CCNCC3)c21,–,17.2 µM (active)
O=c1[nH]c(O)c(/C=C2\C=Nc3ccccc32)[nH]1,0.925% (inactive),–
C=C[C@]1(C)Cc2occ(C)c2C[C@H]1C(=C)C(=O)O,11.5% (inactive),–

SMILES,"activity change, negative = reduced viability",Potency
COc1ccc(CO)cc1,6.75% [at 115 µM] (inactive),–
S=C(NCc1ccccc1)NCc1ccccc1,12.4% (inactive),–
CC1C(=O)OC2C1CCC1(C)CCC(=O)C(C)C21 (centres undefined),3.29% (inactive),–
CCC(=O)OCCC(C)CCC=C(C)C (centres undefined),-2.09% [at 115 µM] (inactive),–
Nc1nc(N)c2[nH]cnc2n1,13.1% (inactive),–
CN1C2CCC1CC(OC(=O)c1cccc(O)c1)C2 (centres undefined),6.97% (inactive),–
COc1cc(N2CCN(C)CC2)ccc1Nc1nc(N)c(C(=O)c2c(Cl)cccc2Cl)s1,-3.98% (inactive),–
NC(C(=O)O)C1ON=C(Cl)C1O (centres undefined),-1.2% (inactive),–
CC1(C)C2=CCCC(C)(C)[C@]23CC[C@H]1C3,-14.6% [at 115 µM] (inactive),–
CCN1CC2(COC(=O)c3ccccc3N)CCC(OC)C34C5CC6C(OC)CC(O)(C5C6OC)C(O)(C(OC)C23)C14 (centres undefined),-3.71% (inactive),–
NCCC(=O)c1ccccc1N,7.1% (inactive),–
Cn1c2c(c(=O)c3ccccc31)CCC(C)(C)O2,-0.491% (inactive),–
CC1(C)C[C@H]2C3=CCC4[C@@]5(C)CC[C@H](O)[C@](C)(CO)C5CC[C@@]4(C)[C@]3(C)C[C@H]3O[C@@H]1[C@H](O)[C@]32CO (some centres undefined),11.5% (inactive),–
COc1cc2cc(Oc3ccc4ccc(=O)oc4c3)c(=O)oc2cc1O[C@@H]1O[C@H](CO)[C@@H](O)[C@H](O)[C@H]1O,1.95% (inactive),–
CCN1CCC(n2cc(CNc3cc(Cl)c4ncc(C#N)c(Nc5ccc(F)c(Cl)c5)c4c3)nn2)CC1,-2.77% (inactive),–
CSCCCN=C=S,-27.3% [at 115 µM] (inactive),–
CCCC(C)C(O)CC (centres undefined),6.89% [at 115 µM] (inactive),–
CCCCN,2.07% (inactive),–
C=C(CO)CC1CC(O)[C@]2(C)OC3CC4OC5C[C@]6(C)O[C@]7(C)CCC8OC9C[C@]%10(C)OC%11C(C)=CC(=O)OC%11CC%10OC9C[C@@H](C)C8OC7CC6O[C@]5(C)C/C=C\C4OC3CC2O1 (some centres undefined),10.3% (inactive),–
